Consider six compounds from PubChem BioAssay (EPA / NIEHS).

By AC50 is commonly meant the concentration at which the activity in the assay is half-maximal.

Structures are written as SMILES. Inconclusive results are not listed. The source made the active and inactive calls. The calls were made as follows, unless noted: active = hit-call score of the fitted dose curve at least 0.9, where 1 is the maximum; inactive = score below 0.9.

Test [1] has as its target Oxysterols receptor LXR-alpha (Homo sapiens) (UniProt Q13133). Briefly: ATG_LXRa_TRANS: Attagene TRANS-FACTORIAL HepG2 Assay for human Liver X Receptor alpha (LXRa) (AID 2282980; active = hit-call score of the fitted dose curve at least 0.9, where 1 is the maximum). The conditions noted are these: HepG2 Attagene TRANS reporter, LXRa transactivation. In a few lines: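 Chemical-induced reporter mRNA measured by RT-PCR with fluorescent labelling and capillary electrophoresis after 24 h dosing of transiently transfected HepG2 cells expressing exogenous NR-Gal4 chimeras; increases scored against DMSO baseline.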

The target in test [2] is Oxysterols receptor LXR-beta (Homo sapiens) (UniProt P55055). Briefly: ATG_LXRb_TRANS: Attagene TRANS-FACTORIAL HepG2 Assay for human Liver X Receptor beta (LXRb) (AID 2282981; active = hit-call score of the fitted dose curve at least 0.9, where 1 is the maximum). The conditions noted are these: HepG2 Attagene TRANS GAL4-LXRb reporter, mRNA. An outline of the steps:
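HepG2 cells transiently transfected with GAL4-UAS reporter units for chimeric NR-Gal4 proteins, dosed for 24 h. Reporter transcripts measured by RT-PCR and capillary electrophoresis; gain-of-signal fitting relative to DMSO.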

Test [3] concerns the target Hepatocyte nuclear factor 4-alpha (Homo sapiens) (UniProt P41235). The experiment in a line: ATG_HNF4a_TRANS: Attagene TRANS-FACTORIAL HepG2 Assay for human Hepatocyte Nuclear Factor 4 alpha (HNF4a) (AID 2282982; active = hit-call score of the fitted dose curve at least 0.9, where 1 is the maximum). The conditions noted are these: HepG2 HNF4a transactivation reporter, mRNA readout. An outline of the steps:
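HepG2 cells transiently transfected with HNF4a-Gal4 chimera and GAL4-UAS reporter units, dosed for 24 h. Reporter mRNA measured by RT-PCR, fluorescent primer extension and capillary electrophoresis; gain-of-signal fitted relative to DMSO.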

For test [4], the target named is Transcriptional activator Myb (Homo sapiens) (UniProt P10242). The experiment in a line: ATG_Myb_CIS: Attagene CIS-FACTORIAL HepG2 Assay for human Myeloblastosis (Myb) Proto-Oncogene Transcription Factor (AID 2282986). Conditions: HepG2 Attagene CIS-FACTORIAL Myb reporter transcription; actives raise or lower the signal. An outline of the steps:
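Endogenous transcription factor activity at a Myb-responsive cis element is reported in human liver HepG2 cells after 24 h chemical treatment. Reporter mRNA is detected by RT-PCR and capillary electrophoresis fluorescence, with DMSO as baseline.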

The target of test [5] is Nuclear respiratory factor 1 (Homo sapiens) (UniProt Q16656). The experiment in a line: ATG_NRF1_CIS: Attagene CIS-FACTORIAL HepG2 Assay for human Nuclear Respiratory Factor 1 (NRF1) Orphan Gene (AID 2282987). The conditions noted are these: HepG2 NRF1 cis-element reporter, Attagene multiplex; actives raise or lower the signal. In a few lines:
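Human hepatoma HepG2 cells carrying transfected promoter-regulated reporter units were incubated with test chemicals for 24 h. Reporter transcripts were measured by RT-PCR plus capillary electrophoresis, and endpoints derived by bidirectional fitting with DMSO as baseline.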

Test [6] can be described thus: ATG_NFI_CIS: Attagene CIS-FACTORIAL HepG2 Assay for human Nuclear Factor I (NFI) (AID 2282989). The conditions noted are these: HepG2 cis-regulatory reporter, NFI response element transcription; actives raise or lower the signal. An outline of the steps:
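Transfected HepG2 liver cells, exposed 24 h, supplied total RNA for oligo(dT) reverse transcription and reporter-specific PCR. Labelled, HpaI-cut fragments were sized by capillary electrophoresis; DMSO set the baseline for bidirectional fitting.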

Test [7] deals with Myc proto-oncogene protein (Homo sapiens) (UniProt P01106). Briefly: ATG_Myc_CIS: Attagene CIS-FACTORIAL HepG2 Assay for human Myelocytomatosis (Myc) Proto-Oncogene Transcription Factor (AID 2282990). The conditions noted are these: HepG2, Attagene cis-reporter transcription factor activity; actives raise or lower the signal. In a few lines: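 Fluorescence intensity of reporter-specific cDNA fragments, separated by capillary electrophoresis, gives the signal. Transfected HepG2 cells carrying cis-promoter reporter constructs are incubated with compound for 24 h; DMSO serves as baseline.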
Myc proto-oncogene protein (Homo sapiens), sequence (P01106 whole entry, looked up, the tested form may be a part): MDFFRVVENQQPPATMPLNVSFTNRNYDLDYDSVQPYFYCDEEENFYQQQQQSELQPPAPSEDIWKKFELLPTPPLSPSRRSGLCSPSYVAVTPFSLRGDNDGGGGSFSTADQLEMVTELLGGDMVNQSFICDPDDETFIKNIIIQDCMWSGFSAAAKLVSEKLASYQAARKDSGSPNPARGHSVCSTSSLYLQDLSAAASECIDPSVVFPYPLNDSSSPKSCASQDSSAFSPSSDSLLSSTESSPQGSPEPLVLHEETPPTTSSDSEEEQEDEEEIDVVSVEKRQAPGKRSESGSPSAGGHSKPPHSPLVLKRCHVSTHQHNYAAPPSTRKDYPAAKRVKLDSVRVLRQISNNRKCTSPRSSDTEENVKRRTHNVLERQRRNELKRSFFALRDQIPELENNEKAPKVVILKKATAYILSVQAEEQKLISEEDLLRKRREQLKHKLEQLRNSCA

The nature of test [8]: ATG_NRF2_ARE_CIS: Attagene CIS-FACTORIAL HepG2 Assay for human Nuclear Factor Erythroid 2 Related Factor 2 (NFR2) response to Antioxidant Response Elements (ARE) (AID 2282992).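 As to AC50: reporter mRNA level measured by RT-PCR and capillary electrophoresis fluorescence.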 The conditions noted are these: HepG2 Attagene ARE/NRF2 reporter, transcription factor activity; actives raise or lower the signal. An outline of the steps:
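HepG2 cells transiently transfected with multiplexed cis-regulated reporter transcription units measure endogenous transcription factor activity. Reporter mRNA at 24 h is quantified by RT-PCR, fluorescent labelling and capillary electrophoresis, with bidirectional fitting relative to DMSO.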

A short description of test [9]: ATG_Oct_MLP_CIS: Attagene CIS-FACTORIAL HepG2 Assay for human Octamer-Binding Transcription Factor (Oct) (AID 2282993). Conditions: HepG2 Attagene cis-factorial Oct reporter, mRNA; actives raise or lower the signal. In a few lines:
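Using HepG2 cells bearing transfected cis-reporter constructs, mRNA induction was read after 24 h by fluorescent RT-PCR and capillary electrophoresis, with DMSO defining baseline for gain- or loss-of-signal fits.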

The target in test [10] is Cellular tumor antigen p53 (Homo sapiens) (UniProt P04637). The experiment in a line: ATG_p53_CIS: Attagene CIS-FACTORIAL HepG2 Assay for human p53 Transcription Factor (AID 2282994). Conditions: HepG2 p53 cis-element reporter, Attagene mRNA; actives raise or lower the signal. In a few lines: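 HepG2 cells transiently transfected with multiplexed cis-regulated reporter transcription units read endogenous TF activity. After 24 h compound exposure, reporter mRNA was quantified by RT-PCR, fluorescent labelling, HpaI digestion and capillary electrophoresis; bidirectional fits versus DMSO baseline.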
Cellular tumor antigen p53 (Homo sapiens), sequence (P04637 whole entry, looked up): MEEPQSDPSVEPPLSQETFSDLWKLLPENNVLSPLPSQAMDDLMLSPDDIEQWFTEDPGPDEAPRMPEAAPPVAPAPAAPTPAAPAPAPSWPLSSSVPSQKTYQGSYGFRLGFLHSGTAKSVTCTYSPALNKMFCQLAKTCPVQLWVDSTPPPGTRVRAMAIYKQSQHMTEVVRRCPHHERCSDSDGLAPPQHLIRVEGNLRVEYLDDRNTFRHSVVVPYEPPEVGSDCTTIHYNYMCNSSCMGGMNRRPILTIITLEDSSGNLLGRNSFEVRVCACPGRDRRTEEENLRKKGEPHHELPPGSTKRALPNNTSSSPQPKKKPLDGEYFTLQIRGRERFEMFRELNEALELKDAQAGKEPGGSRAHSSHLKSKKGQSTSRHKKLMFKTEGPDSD

Test [11] can be described thus: BSK_3C_TissueFactor: BioMAP Diversity Plus: 3C Assay for Tissue Factor Biomarker Activity (AID 2282997). The conditions noted are these: BioMAP 3C HUVEC, tissue factor biomarker readout; actives raise or lower the signal. In a few lines: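 Dosing of human umbilical vein endothelial cells preceded a 24 h incubation. Tissue Factor was then read by ELISA, with increases and decreases both scored relative to DMSO controls.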

A short description of test [12]: BSK_3C_uPAR: BioMAP Diversity Plus: 3C Assay for Urokinase-type plasminogen activator receptor (uPAR) Biomarker Activity (AID 2282998). The conditions noted are these: BioMAP 3C HUVEC, uPAR biomarker ELISA; actives raise or lower the signal. An outline of the steps: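 In this endothelial cell-based assay, human umbilical vein primary cells were treated with chemicals and harvested at 24 h. uPAR was quantified using ELISA, with gains or losses fitted relative to DMSO controls.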

A short description of test [13]: BSK_3C_VCAM1: BioMAP Diversity Plus: 3C Assay for Vascular cell adhesion molecule 1 (VCAM1) Biomarker Activity (AID 2282999). Conditions: BioMAP 3C HUVEC, VCAM1 ELISA, cytokine-stimulated; actives raise or lower the signal. In a few lines:
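Human umbilical vein endothelial cells (3C system), biomarker read by ELISA 24 h after dosing; bidirectional fit against DMSO baseline. Cytotoxicity tracked by SRB total-protein staining in parallel cultures at biomarker time.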
For orientation: In an ELISA, binding on a coated surface is turned into a signal by an enzyme label.

Test [14] in a line: ATG_Hpa5_TRANS: Attagene TRANS-FACTORIAL HepG2 Assay for human GAL4-Hpa5 Hepatocyte Transcription Factor Basal Promoter (AID 2282975; active = hit-call score of the fitted dose curve at least 0.9, where 1 is the maximum). Conditions: HepG2 Attagene GAL4-Hpa5 transcription reporter. In a few lines:
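Basal-promoter GAL4 background control within the HepG2 trans-factorial panel of transiently transfected reporter units. Reporter mRNA is measured 24 h after dosing by RT-PCR and capillary electrophoresis, fitted for gain of signal versus DMSO.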

Test [15] concerns the target Bile acid receptor (Homo sapiens) (UniProt Q96RI1). Briefly: ATG_FXR_TRANS: Attagene TRANS-FACTORIAL HepG2 Assay for Farnesoid X Receptor (FXR) (AID 2282979; active = hit-call score of the fitted dose curve at least 0.9, where 1 is the maximum;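 also: hits raise reporter mRNA above DMSO so AC50 marks FXR activation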). The conditions noted are these: HepG2 Attagene TRANS FXR-GAL4 reporter transcription. In a few lines:
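Reporter transcripts from transfected HepG2 cells were measured 24 h after dosing, using RT-PCR with capillary electrophoresis of 6-FAM-labelled fragments. The read-out reflects activity of exogenous FXR-Gal4 chimera on GAL4-UAS units, with induction relative to DMSO.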

The target of test [16] is Glucocorticoid receptor (Homo sapiens) (UniProt P04150). Briefly: ATG_GR_TRANS: Attagene TRANS-FACTORIAL HepG2 Assay for human Glucocorticoid Receptor (GR) (AID 2282978; active = hit-call score of the fitted dose curve at least 0.9, where 1 is the maximum;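 also: activators score as hits since higher reporter transcript over DMSO is fitted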). Conditions: HepG2 Attagene TRANS GR reporter, mRNA transcription. In a few lines: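 Multiplexed TRANS reporter system, HepG2; 24 h exposure; RNA → oligo(dT) RT → reporter-specific PCR → 6-FAM primer extension → HpaI cut → CE fluorescence. Gain-of-signal vs DMSO.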
Glucocorticoid receptor (Homo sapiens), sequence (P04150 whole entry, looked up): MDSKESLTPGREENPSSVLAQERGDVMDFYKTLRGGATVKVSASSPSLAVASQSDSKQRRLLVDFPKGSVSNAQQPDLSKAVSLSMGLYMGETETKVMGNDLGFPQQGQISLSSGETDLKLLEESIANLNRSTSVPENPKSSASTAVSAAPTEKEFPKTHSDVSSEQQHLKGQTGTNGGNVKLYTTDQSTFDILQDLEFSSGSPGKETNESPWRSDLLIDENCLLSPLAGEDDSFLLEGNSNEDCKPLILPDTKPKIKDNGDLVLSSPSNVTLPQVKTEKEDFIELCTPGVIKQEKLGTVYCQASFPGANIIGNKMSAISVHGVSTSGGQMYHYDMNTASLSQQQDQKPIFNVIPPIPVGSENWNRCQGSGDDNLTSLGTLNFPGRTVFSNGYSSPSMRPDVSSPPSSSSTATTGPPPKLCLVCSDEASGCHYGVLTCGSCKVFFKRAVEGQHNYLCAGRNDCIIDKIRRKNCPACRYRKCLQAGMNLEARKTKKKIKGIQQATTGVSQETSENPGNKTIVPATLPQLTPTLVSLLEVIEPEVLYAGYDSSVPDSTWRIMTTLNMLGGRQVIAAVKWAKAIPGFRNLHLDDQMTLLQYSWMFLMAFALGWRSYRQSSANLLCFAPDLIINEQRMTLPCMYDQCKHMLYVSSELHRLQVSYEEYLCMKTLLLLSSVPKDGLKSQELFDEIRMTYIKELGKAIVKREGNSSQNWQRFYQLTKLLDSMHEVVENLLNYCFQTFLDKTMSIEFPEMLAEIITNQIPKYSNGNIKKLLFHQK

The nature of test [17]: ATG_NF_kB_CIS: Attagene CIS-FACTORIAL HepG2 Assay for human Nuclear Factor Kappa B (NF-kB) (AID 2282991). The conditions noted are these: HepG2 Attagene cis-factorial NF-kB reporter mRNA; actives raise or lower the signal. In a few lines:
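Multiplexed cis-reporter assay in transiently transfected HepG2. 24 h treatment; RNA isolated, RT-PCR, labelled fragments resolved by CE. DMSO baseline.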

A short description of test [18]: ATG_M_32_TRANS: Attagene TRANS-FACTORIAL HepG2 Assay for M32 Transcription Factor (Internal Marker) (AID 2282984; active = hit-call score of the fitted dose curve at least 0.9, where 1 is the maximum). Conditions: HepG2 Attagene TRANS M32 internal marker reporter. In a few lines:
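HepG2 cells transiently transfected with GAL4-UAS reporter units, dosed for 24 hours. Reporter mRNA quantified by RT-PCR, 6-FAM labelling, HpaI digestion and capillary electrophoresis; internal-marker signal fitted upward relative to DMSO.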

Test [19] addresses Nuclear receptor subfamily 4 group A member 2 (Homo sapiens) (UniProt P43354). Briefly: ATG_NURR1_TRANS: Attagene TRANS-FACTORIAL HepG2 Assay for human Nuclear Receptor Related Protein 1 (NURR1) (AID 2282985; active = hit-call score of the fitted dose curve at least 0.9, where 1 is the maximum). The conditions noted are these: HepG2 Attagene TRANS reporter, mRNA readout. In a few lines:
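HepG2 cells transiently transfected with NURR1-Gal4 chimera and GAL4-UAS reporter units; after 24 hr compound exposure, reporter mRNA quantified by RT-PCR and capillary electrophoresis; gain of signal fitted against DMSO.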

Oxysterols receptor LXR-beta (Homo sapiens), sequence (P55055 whole entry, looked up, the tested form may be a part): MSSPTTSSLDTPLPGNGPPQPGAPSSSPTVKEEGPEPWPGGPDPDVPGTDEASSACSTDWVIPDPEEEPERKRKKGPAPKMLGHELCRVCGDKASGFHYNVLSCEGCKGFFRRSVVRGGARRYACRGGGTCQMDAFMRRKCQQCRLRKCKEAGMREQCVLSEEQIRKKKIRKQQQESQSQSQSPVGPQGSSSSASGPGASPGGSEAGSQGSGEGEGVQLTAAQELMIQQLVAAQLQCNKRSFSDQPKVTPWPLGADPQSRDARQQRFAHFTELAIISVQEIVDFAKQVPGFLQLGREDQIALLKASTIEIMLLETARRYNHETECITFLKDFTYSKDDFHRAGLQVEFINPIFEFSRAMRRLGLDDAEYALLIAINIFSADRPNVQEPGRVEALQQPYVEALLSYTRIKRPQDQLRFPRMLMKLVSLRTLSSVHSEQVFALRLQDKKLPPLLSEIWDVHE
Transcriptional activator Myb (Homo sapiens), sequence (P10242 whole entry, looked up): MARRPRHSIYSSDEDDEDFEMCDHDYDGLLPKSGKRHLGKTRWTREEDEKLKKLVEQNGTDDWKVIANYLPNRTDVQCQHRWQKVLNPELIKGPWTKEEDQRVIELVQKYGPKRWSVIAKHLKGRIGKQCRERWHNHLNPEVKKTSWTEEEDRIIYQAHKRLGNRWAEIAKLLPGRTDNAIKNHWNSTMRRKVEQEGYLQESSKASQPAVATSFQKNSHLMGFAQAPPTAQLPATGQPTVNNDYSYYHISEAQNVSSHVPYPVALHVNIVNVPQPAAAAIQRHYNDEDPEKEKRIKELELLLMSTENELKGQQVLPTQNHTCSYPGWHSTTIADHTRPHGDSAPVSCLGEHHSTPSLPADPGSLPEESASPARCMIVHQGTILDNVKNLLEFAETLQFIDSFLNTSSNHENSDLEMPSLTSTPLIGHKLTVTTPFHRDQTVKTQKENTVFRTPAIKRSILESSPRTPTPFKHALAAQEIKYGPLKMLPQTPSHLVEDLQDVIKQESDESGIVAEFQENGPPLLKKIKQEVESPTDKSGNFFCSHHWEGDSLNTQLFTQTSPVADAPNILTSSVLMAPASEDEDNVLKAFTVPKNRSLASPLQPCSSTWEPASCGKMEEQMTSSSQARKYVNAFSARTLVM
Oxysterols receptor LXR-alpha (Homo sapiens), sequence (Q13133 whole entry, looked up, the tested form may be a part): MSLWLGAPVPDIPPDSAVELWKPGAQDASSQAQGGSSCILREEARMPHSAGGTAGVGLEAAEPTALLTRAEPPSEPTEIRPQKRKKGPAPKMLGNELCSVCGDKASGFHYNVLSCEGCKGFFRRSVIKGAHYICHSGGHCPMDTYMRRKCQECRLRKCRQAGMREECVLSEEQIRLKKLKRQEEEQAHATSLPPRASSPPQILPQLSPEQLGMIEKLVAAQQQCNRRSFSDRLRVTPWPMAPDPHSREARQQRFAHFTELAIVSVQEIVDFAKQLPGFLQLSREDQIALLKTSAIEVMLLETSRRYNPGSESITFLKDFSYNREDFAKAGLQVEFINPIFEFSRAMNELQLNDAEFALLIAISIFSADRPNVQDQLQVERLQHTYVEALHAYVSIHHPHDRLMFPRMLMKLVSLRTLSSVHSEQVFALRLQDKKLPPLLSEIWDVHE
Nuclear respiratory factor 1 (Homo sapiens), sequence (Q16656 whole entry, looked up): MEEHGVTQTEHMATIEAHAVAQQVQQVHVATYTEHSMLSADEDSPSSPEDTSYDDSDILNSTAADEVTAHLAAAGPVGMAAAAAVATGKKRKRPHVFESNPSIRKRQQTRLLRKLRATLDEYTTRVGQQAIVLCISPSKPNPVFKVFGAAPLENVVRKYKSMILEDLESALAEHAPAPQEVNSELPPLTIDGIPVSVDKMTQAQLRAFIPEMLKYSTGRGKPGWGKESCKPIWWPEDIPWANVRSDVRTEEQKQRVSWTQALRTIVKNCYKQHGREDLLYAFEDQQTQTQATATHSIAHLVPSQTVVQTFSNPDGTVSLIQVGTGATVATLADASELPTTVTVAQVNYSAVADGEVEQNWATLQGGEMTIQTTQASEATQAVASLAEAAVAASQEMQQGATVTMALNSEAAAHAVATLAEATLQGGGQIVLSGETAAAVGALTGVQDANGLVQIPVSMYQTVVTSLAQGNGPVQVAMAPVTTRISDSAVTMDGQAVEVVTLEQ
Hepatocyte nuclear factor 4-alpha (Homo sapiens), sequence (P41235 whole entry, looked up, the tested form may be a part): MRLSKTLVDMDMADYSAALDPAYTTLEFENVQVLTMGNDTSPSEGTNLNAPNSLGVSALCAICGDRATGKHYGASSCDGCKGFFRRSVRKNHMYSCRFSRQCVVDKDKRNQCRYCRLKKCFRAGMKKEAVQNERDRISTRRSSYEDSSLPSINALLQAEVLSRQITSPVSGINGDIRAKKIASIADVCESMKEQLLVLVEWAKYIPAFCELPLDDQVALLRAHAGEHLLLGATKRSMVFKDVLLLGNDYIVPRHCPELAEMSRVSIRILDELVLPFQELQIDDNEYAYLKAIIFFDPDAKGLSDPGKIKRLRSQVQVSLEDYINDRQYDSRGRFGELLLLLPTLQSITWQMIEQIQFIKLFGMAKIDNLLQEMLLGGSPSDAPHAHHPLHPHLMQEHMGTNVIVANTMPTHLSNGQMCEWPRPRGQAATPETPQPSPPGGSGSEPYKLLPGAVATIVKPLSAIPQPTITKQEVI
Bile acid receptor (Homo sapiens), sequence (Q96RI1 whole entry, looked up, the tested form may be a part): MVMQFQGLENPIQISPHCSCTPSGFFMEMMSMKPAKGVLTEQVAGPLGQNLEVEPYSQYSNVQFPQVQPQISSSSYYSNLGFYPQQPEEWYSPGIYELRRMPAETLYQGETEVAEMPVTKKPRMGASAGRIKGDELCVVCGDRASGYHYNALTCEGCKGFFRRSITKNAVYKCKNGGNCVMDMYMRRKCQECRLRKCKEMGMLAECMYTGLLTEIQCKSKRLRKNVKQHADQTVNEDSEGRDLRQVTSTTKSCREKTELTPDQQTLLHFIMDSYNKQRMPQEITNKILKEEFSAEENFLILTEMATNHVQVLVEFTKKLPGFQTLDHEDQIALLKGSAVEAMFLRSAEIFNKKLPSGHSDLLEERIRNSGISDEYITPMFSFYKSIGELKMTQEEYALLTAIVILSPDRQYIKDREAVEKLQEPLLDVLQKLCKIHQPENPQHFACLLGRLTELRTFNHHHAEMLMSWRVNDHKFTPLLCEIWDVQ

Take `Cc1cnc(C2=NC(C)(C(C)C)C(=O)N2)c(C(=O)O)c1` (centres undefined): the outcome in test [1], in [2], in [3], in test [4], in test [5] and in [6] was inactive. In addition, the call in test [7], in test [9], in test [10], in test [11], in [12] and in [13] was inactive. The AC50 in test [8] is 13 µM (active).
With `COCC(=O)N(c1c(C)cccc1C)C(C)C(=O)OC` (centres undefined), the result in [14], in test [15], in test [2], in [4], in test [5] and in test [6] was inactive. Also, the call in test [7], in [9], in test [10], in test [11], in [12] and in [13] was inactive. Besides, the AC50 in [8] is 50 µM (active).
With `OC(c1ccc(Cl)cc1)(c1ccc(Cl)cc1)C(Cl)(Cl)Cl`, the compound was classed as inactive in test [16], in test [2], in test [3], in test [4], in test [5] and in test [6]. The compound was classed as inactive in test [7], in test [17], in [8], in test [9] and in [10]. Further, the values for the AC50 in [11], in test [12] and in test [13] were 25.6 µM (active), 29.1 µM (active) and 14.1 µM (active), respectively.
Consider `CCOc1nc(C(Cl)(Cl)Cl)ns1`, for which the compound was called inactive in test [1], in test [2], in test [4], in test [5], in test [6] and in test [7]. For the same compound, the outcome in [17], in test [10], in test [11], in test [12] and in [13] was inactive. Further, the AC50 in test [8] was 22.9 µM (active); in [9], 43.5 µM (active).
For `CC1(C)CON(Cc2ccccc2Cl)C1=O`, the result in [14], in [1], in test [2], in [3], in test [18] and in test [4] was inactive. The compound was called inactive in test [5], in test [6], in [7], in [17], in test [9] and in test [10]. Also, the result in test [11], in [12] and in [13] was inactive. Moreover, the AC50 in [8] is 44.1 µM (active).
As to `CCNP(=S)(OC)O/C(C)=C/C(=O)OC(C)C` (centres undefined), the call in test [1], in [2], in test [3], in test [19], in test [4] and in test [5] was inactive. In addition, the compound was called inactive in test [6], in test [7], in [17], in test [9], in [10] and in [11]. For the same compound, the result in test [12] and in [13] was inactive. Further, in [8], the AC50 was 7.44 µM (active).
